High-throughput results deposited in PubChem by National Center for Advancing Translational Sciences (NCATS).
Shown are actives, neighbours in structure and some others; about 11% of the full set was active somewhere.
Tau ThT inhib: qHTS for Inhibitors of Tau Fibril Formation, Thioflavin T Binding | AID 1460, 2008 | Microtubule-associated protein tau (Homo sapiens), P10636 | recombinant tau K18 P301L, heparin-induced fibrillization, ThT fluorescence | Potency, µM (titrated, usually from 57.4 µM), most hits filed as inhibitors | actives 2.1% (n = 270,000); note: nearly all actives have a fitted effect of over 55% in size
Target sequence (P10636 561-689 P618L limits assumed): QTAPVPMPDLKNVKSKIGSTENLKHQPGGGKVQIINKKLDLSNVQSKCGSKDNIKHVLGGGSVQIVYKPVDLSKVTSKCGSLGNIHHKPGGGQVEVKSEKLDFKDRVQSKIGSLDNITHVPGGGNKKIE
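Heparin-induced (20 uM) aggregation of recombinant human K18 P301L tau, 15 uM unlabeled with 0.24 uM labeled, pH 7 acetate buffer, 6 hr at 37 C with compound. Fibrils quantified by 30 uM ThT fluorescence after 1 hr ambient incubation.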
Tau FP inhib: qHTS for Inhibitors of Tau Fibril Formation, Fluorescence Polarization; Potency, µM (series often up to 57.7 µM), usual class: inhibitors; K18 P301L tau heparin fibrillization, Alexa594 FP, 6 h; actives 0.39% (n = 280,000); Microtubule-associated protein tau (Homo sapiens), P10636; AID 1468, 2008; note: nearly all actives have a fitted effect of over 55% in size
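Heparin (20 uM) drove fibril formation of recombinant tau K18 P301L, 15 uM unlabeled with 0.24 uM Alexa 594 label, for 6 hr at 37 C in 100 mM sodium acetate pH 7. Fluorescence polarization (555/632 nm) read 1 hr after 30 uM ThT.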
Tau fluor counter: Counterscreen qHTS for Inhibitors of Tau Fibril Formation, Fluorescence Polarization; actives 0.93% (n = 280,000); Potency, µM (titrated, usually from 57.7 µM); AID 1463, 2008; tau K18 P301L (four-repeat tau fragment) Alexa594 fluorescence, heparin fibrillization; note: nearly all actives have a fitted effect of over 55% in size
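Human K18 P301L tau (15 uM unlabeled plus 0.24 uM Alexa 594-labeled, final) in 100 mM sodium acetate pH 7 was mixed with compound and 20 uM heparin and incubated 6 hr at 37 C.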
Sfp inh: qHTS Assay for Inhibitors of Bacillus subtilis Sfp phosphopantetheinyl transferase (PPTase) | Biochemical Sfp PPTase activity, qHTS | Potency, µM, most hits filed as inhibitors | actives 3.5% (n = 310,000);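 note: the enzyme is Sfp with the accession as filed and its product quenches rhodamine fluorescence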
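After 15 min at room temperature with compound, 15 nM Sfp received 5 uM rhodamine-CoA plus 12.5 uM BHQ-2-ybbR (50 mM Hepes pH 7.6, 10 mM MgCl2). Rate came from the fluorescence difference over 30 min, ex 525/em 598 nm.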
FBPA coupling cs: qHTS Assay for Inhibitors of Fructose-1,6-bisphosphate Aldolase from Giardia Lamblia: Coupling assay counterscreen; activity change, negative = inhibition, % at 58.2 µM, hits read low; coupling enzyme system counterscreen, AmpLite Red fluorescence; actives 0.67% (n = 290,000); AID 2472, 2010; in the data active = activity change below about -30%
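Compounds tested against the coupling enzymes alone at 57.5 uM final; readout was AmpLite Red fluorescence (525/598 nm) after 20 min at RT.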
G9a block: qHTS Assay for Inhibitors of Histone Lysine Methyltransferase G9a. G9a H3K9 monomethylation, AlphaScreen, 2 h. Potency, µM (highest dose often 102 µM), most hits filed as inhibitors. actives 8.8% (n = 350,000). AID 504332, 2011; note: nearly all actives have a fitted effect of over 75% in size
Target sequence (Q96KQ7 913-1193 limits assumed): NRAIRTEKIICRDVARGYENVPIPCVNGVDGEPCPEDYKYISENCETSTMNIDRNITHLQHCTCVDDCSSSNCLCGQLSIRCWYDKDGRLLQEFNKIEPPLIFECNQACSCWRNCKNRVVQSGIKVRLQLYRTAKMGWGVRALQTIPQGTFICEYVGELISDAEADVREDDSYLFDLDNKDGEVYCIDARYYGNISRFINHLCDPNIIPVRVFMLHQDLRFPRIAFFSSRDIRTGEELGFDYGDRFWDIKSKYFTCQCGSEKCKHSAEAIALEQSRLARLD
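G9a (20 nM) preincubated 15 min RT with compounds, then 500 nM biotinylated H3K9 peptide and 20 uM SAM added; 2 h RT reaction. Monomethyl-H3K9 product detected by AlphaScreen with anti-H3K9me1 antibody, streptavidin donor and anti-rabbit IgG acceptor beads.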
Hits are given with their value; - = inactive; ? = inconclusive; . = no result given; [ ] = dose if it differs, or a comment. Unless noted, calls come from the whole dose curve; as a rule, active = well fitted curve in the direction sought with a large enough effect; inconclusive = small, poorly fitted or top-dose-only effect, or another doubt; inactive = no such curve, though single readings can be large; an effect the other way counts as inactive or inconclusive.

SMILES	Tau ThT inhib	Tau FP inhib	Tau fluor counter	Sfp inh	FBPA coupling cs	G9a block
CCc1nnc(NS(=O)(=O)c2ccc(NCc3cc(Cl)cc(Cl)c3O)cc2)s1	.	.	.	-	.	-
O=C(N/N=C/c1ccc([N+](=O)[O-])o1)C(=O)Nc1ccc(C(=O)O)cc1	?	-	-	-	-	-
COc1ccc(C2C(C#N)=C(SC)NC3=C2C(=O)CC(C)(C)C3)cc1 (stereo not drawn)	-	-	-	-	-	-
Cc1ccc(OCc2ccc(-c3nc(C#N)c(NCc4ccccc4Cl)o3)o2)cc1	-	-	?	.	.	-
CC1CC1C(=O)N(CCC1=CCCCC1)c1c(N)n(Cc2ccccc2)c(=O)[nH]c1=O (stereo not drawn)	.	.	.	.	.	-
Fc1ccc(C(Nc2ccccn2)c2c[nH]c3ccccc23)cc1 (stereo not drawn)	?	-	-	-	-	40µM
CCN1CCN(c2oc(/C=C/c3ccccc3)nc2C#N)CC1	.	-	-	32µM	-	.
C/C(=N\Nc1ncc(Cl)cc1Cl)c1ccccn1	?	-	-	-	-	45µM
S=c1[nH]nc(Cc2sc(-c3ccccc3)nc2-c2ccccc2)o1	-	-	-	-	-	28.2µM
Cc1ccc(NCCC(=O)c2cccc([N+](=O)[O-])c2)cc1	?	?	?	-	-	22µM
Cc1ccc(CCC(=O)Nc2ccc(S(N)(=O)=O)cc2)o1	-	-	-	5µM	-	2.2µM
CCCCCCn1c(=O)[nH]c2nc3cc(N)ccc3nc2c1=O	28µM	?	?	?	-40	40µM
CCOc1ccc(NC(=O)Cn2c(=O)n(Cc3ccc(C(=O)NCc4ccc5c(c4)OCO5)cc3)c(=O)c3ccccc32)cc1	-	28µM	-	.	.	-
COC(=O)C1=C(C)N(C)C(=O)NC1c1cc2c(cc1[N+](=O)[O-])OCO2 (stereo not drawn)	?	?	?	14µM	-	?
Cc1ccc2c(c1)C=CC(C)(C)S2=O (stereo not drawn)	-	-	-	-	-	-
Cc1cccc(C)c1NC1=C(Cl)C(=O)OC1OC(=O)c1ccccc1 (stereo not drawn)	-	-	?	?	-	-
NC(=O)c1sc2nc(-c3ccccc3)c3c(c2c1N)CCCC3	?	-	?	40µM	-	?
COc1ccc(/C=C/C(=O)c2cc(F)ccc2OC(=O)c2ccccc2OC)cc1OC	?	-	-	-	-	-
Cc1c(C#N)c(O)n(CCO)c(=O)c1N=Nc1ccccc1	12.6µM	-	-	-	-	-
O=C1OCC2OC(O)C(O)C(O)C2OC(=O)c2cc(O)c(O)c(O)c2-c2c(O)c(O)c3oc(=O)c4c(c(O)c(O)c5oc(=O)c2c3c54)-c2c1cc(O)c(O)c2O (stereo not drawn)	7.9µM	?	?	3.5µM	-	?
COc1ccc(NC(=O)CSc2nc(NS(=O)(=O)c3ccccc3)cc(=O)[nH]2)cc1	-	-	-	-	-	?
COc1ccc(-c2noc(Cn3c(=O)c4ccccc4n(CC(=O)Nc4cccc(C(F)(F)F)c4)c3=O)n2)cc1	?	11µM	-	.	.	-
COCc1cc(C)nc2sc(C(=O)N3CCCC3)c(N)c12	-	-	-	?	-	?
Nc1c(O)ccc2c1C(=O)c1ccccc1C2=O	14µM	?	?	-	-	2.5µM
O=C(CN1CCN(c2ccc(O)cc2)CC1)NC(=O)NCc1ccco1	-	-	-	40µM	-	7.9µM
SMILES	Tau ThT inhib	Tau FP inhib	Tau fluor counter	Sfp inh	FBPA coupling cs	G9a block
CN1CCc2c(cc(O)c(O)c2Cl)C(c2cccc(Cl)c2)C1 (stereo not drawn)	?	-	-	.	.	8.9µM
CCCC(=O)Nc1ccc2c(c1)nc1n2CCN(C2CCCCC2)C1	?	-	-	-	-	13µM
O=C1OC(Nc2ccc3c(c2)OCO3)c2ccccc21 (stereo not drawn)	13µM	?	?	56µM	-	?
CCN(C(=O)C(C)N1C(=O)/C(=C/c2ccco2)SC1=S)C1CCS(=O)(=O)C1 (stereo not drawn)	.	.	.	16µM	-	20µM
CCOC(=O)c1c(NC(=O)c2cc(-c3ccc(OC)c(OC)c3)on2)sc(C)c1C	-	-	-	.	.	-
COc1ccc(S(=O)(=O)N(C)C(C)CCc2ccco2)cc1 (stereo not drawn)	.	.	.	-	-	79µM
CCN(CC)CCNC(=O)c1sc2nc3n(c(=O)c2c1C)CCCCC3	-	-	-	.	.	-
CCCCNC(=O)[C@@H]1CSC2c3ccccc3C(=O)N21 (stereo partly drawn)	.	.	.	-	-	-
O=[N+]([O-])c1cccc(-c2cn(-c3ccccc3)c(=S)[nH]2)c1	-	-	-	-	-	1.6µM
COc1cc(Cl)c(NC(=O)CCS(=O)(=O)c2cc3c(cc2Cl)NC(=O)CO3)c(OC)c1	-	-	-	.	.	-
COc1ccccc1CNC(=O)COC(=O)CNS(=O)(=O)c1ccc(C)cc1	.	.	.	28µM	.	71µM
COC(=O)c1ccc(NS(=O)(=O)c2ccc3[nH]c4c(c3c2)CCCCC4)cc1	-	?	3.98µM[quencher]	.	.	?
COC(=O)C/C=C1\c2ccc3c(c2[C@@H](OC)[C@@H]1C)OCO3	-	-	-	-	-	.
COc1ccc(-c2n[nH]c(=S)n2/N=C/C=C\c2ccccc2OC)cc1	-	-	-	-	-	?
CCCc1cnc(NCCNCC(O)COc2ccc(Cl)c(Cl)c2)nc1 (stereo not drawn)	-	-	-	?	-	-
COc1cccc(NC(=O)C(Cc2ccccc2)NS(=O)(=O)c2ccc3c(c2)oc(=O)n3C)c1 (stereo not drawn)	-	-	-	.	.	-
O=C1CC(c2ccc(Br)cc2)c2c(ccc3ccccc23)N1 (stereo not drawn)	?	-	?	.	.	?
CNC(=O)c1ccc(NC(=O)Cc2ccc(S(=O)(=O)N3CCOCC3)s2)cc1	.	.	.	.	.	45µM
Cn1c(N)c(C(=O)NCc2ccccc2Cl)sc1=S	-	-	-	-	-	-[12.7 µM]
Cc1noc(C)c1COc1ccc(C(=O)Nc2nnc(CC(C)C)s2)cc1	.	.	.	.	.	-[12.7 µM]
Cc1ccc(/C(O)=C2\C(=O)C(=O)N(c3cc(C)on3)C2c2cccc(Cl)c2)cc1 (stereo not drawn)	-	-	-	-	-	45µM
COc1ccc(CNC(=O)C/C(C)=N/NC(=O)COc2cccc(C)c2)cc1	-	?	-	-	-	-
CCOC(=O)c1c(NC(=S)NC)sc2c1CC(C)(C)SC2	?	-	-	20µM	-	?
